Source: PubChem BioAssay
Where “and” joins values, the source holds several entries; their conditions need not be identical. Identical values can stand only once. Calls of active or inactive are those of the source.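 Rule for the calls, unless noted: active = inhibition at or above 50% relative to wild type and mutant plate controls; inactive = inhibition below 50%.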

What was measured:
[1] = reduction of polyQ htt aggregates in cells – imaging, exon1htt(103Q)mCFP cells, high-content imaging, primary screen (AID 483;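 active = visual image review flags a hit and inhibition of aggregation exceeds 20%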;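 note: compound exposure lasted 3 days before fixation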;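 for nuclei count: percent of the per-plate median nuclei count of sample wells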); settings: exon1htt(103Q)mCFP cell line, aggregate imaging, at 2 µM; inhibition of aggregation: stronger effect = higher value; nuclei count: measured here: cell count, toxicity
[2] = endothelial E-selectin expression blockers – imaging, HUVEC, immunofluorescence, MLSMR starter and 10KST1 sets, primary screen (AID 487;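 active = visually confirmed hit in the image check and inhibition above 20%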;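 for inhibition: signal is fraction of cell area covered by stained E-selectin grains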;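 for nuclei count: 100% = median nuclei count of all wells on the same plate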); settings: HUVEC TNFalpha-induced E-selectin immunofluorescence imaging, at 2 µM; inhibition: stronger effect = higher value; nuclei count: measured here: cell number, toxicity
[3] = Primary imaging screen for DUSP6 inhibitors that restore phospho-Erk in transfected HeLa cells, chemical complementation (AID 609;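 active = compounds giving at least 50% inhibition in the cell-based MKP-3 phosphatase rescue imaging test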;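 for inhibition: phospho-Erk level distribution per well compared with pooled transfected vehicle control wells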); settings: HeLa MKP-3 transfected, phospho-Erk imaging KS statistic, at 10 µM
[4] = biological target: Dual specificity protein phosphatase 6 (Homo sapiens) (UniProt Q16828); assay: as above; settings: HeLa MKP-3 transfected, phospho-Erk imaging KS statistic, at 10 µM, stronger effect = higher value
Sequence of Dual specificity protein phosphatase 6 (Homo sapiens) (Q16828 whole entry, looked up): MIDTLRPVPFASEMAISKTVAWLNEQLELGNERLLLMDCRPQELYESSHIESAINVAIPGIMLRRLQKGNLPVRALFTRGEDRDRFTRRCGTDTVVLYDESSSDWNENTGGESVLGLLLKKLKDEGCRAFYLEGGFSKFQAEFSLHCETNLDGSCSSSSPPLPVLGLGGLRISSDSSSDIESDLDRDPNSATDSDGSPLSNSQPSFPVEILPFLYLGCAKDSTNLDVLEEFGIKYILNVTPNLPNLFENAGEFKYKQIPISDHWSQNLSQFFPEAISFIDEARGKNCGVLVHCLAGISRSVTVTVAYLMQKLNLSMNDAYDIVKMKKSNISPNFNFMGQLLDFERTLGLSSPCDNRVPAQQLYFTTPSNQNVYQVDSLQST

[5] = biological target: Voltage-gated potassium channel subunit beta-2 (Rattus norvegicus) (UniProt P62483); assay: inhibitors of rat Kvbeta2 reductase activity – biochemical, NADPH fluorescence, primary screen (AID 622;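 active = fluorescence slope higher than the sample average by over 3 SD, cut at about -0.22 in these data, passing the limit was not always enough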;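 note: slope of raw intensity against log time taken from 70 to 1610 s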); settings: recombinant KvBeta, 4-cyanobenzaldehyde reduction, at 10 µM, stronger effect = higher value
Sequence of Voltage-gated potassium channel subunit beta-2 (Rattus norvegicus) (P62483 whole entry, looked up): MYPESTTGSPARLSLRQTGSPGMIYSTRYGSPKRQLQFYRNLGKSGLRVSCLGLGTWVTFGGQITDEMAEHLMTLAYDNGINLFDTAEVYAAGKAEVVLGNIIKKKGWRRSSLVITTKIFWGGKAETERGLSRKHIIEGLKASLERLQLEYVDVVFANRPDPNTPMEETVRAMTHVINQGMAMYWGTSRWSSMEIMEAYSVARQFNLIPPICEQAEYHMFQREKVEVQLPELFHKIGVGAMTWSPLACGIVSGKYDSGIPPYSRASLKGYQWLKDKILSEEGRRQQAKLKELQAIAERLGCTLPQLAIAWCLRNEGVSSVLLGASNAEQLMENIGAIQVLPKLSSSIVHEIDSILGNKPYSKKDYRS

[6] = biological target: Voltage-gated potassium channel subunit beta-2 (Rattus norvegicus) (UniProt P62483); assay: enhancers of rat Kvbeta2 NADPH turnover – biochemical, NADPH fluorescence, primary screen (AID 623;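 active = NADPH fluorescence slope more negative than the mean of all samples by about 3 SD, 99.7% confidence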;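 note: fluorescence intensity change per second fitted from 20 to 320 s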); settings: Recombinant KvBeta, NADPH fluorescence decrease slope, 10 min; at 10 µM; stronger effect = lower value
[7] = inhibitors of larval lipid processing in zebrafish, primary screen, whole organism, PED6 fluorescence, gall bladder and intestine (AID 686;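 active = a full or partial loss of lipid-probe fluorescence in the fish gall bladder, intestine or both, judged by eye; inactive = no fluorescence loss, or compound toxic to the fish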;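 note: larvae 5 to 7 days old with five fish per well; signal comes from phospholipase A2 cleavage of quenched PED6 carried via bile; overnight exposure to compound and PED6 before scoring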); settings: Zebrafish larvae PED6 lipid processing, fluorescence scoring
[8] = blockers of RIG-like receptor reporter activation – cell-based, Sendai virus stimulus, luciferase, 10K MLSCN set, TLR/RLR signaling modifier project, primary screen (AID 602276;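 active = inhibition at or above 50% at 10 µM; inactive = inhibition below 50%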;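 note: firefly luciferase from ISG56 promoter only with Renilla not read in this screen; 0% = Sendai virus plus DMSO and 100% = medium plus DMSO without virus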); settings: HEK293 RL24 IRF3 luciferase reporter, at 10 µM, stronger effect = higher value
[9] = TLR3 IRF3 reporter activation blockers – cell-based, poly I:C stimulus, luciferase, 10K MLSCN set, primary screen (AID 602277;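 active = inhibition of the reporter signal at or above 50%; inactive = inhibition below 50%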); settings: HEK293-TLR3 RL24 IRF3 luciferase reporter, at 10 µM, stronger effect = higher value
[10] = biological target: Alpha-2C adrenergic receptor (Homo sapiens) (UniProt P18825); assay: compounds altering alpha2C-coupled GIRK flux – cell-based, HEK293 alpha2C/GIRK1/2, thallium flux, primary screen (AID 624;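 active = fluorescence slope after compound addition differing from the mean of all screened samples at 99.7% confidence, in either direction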;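 note: slope of fluorescence ratio to pre-addition baseline per second over 15 to 24 s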); settings: thallium flux BTC fluorescence, at 10 µM, actives lie on both sides
Sequence of Alpha-2C adrenergic receptor (Homo sapiens) (P18825 whole entry, looked up): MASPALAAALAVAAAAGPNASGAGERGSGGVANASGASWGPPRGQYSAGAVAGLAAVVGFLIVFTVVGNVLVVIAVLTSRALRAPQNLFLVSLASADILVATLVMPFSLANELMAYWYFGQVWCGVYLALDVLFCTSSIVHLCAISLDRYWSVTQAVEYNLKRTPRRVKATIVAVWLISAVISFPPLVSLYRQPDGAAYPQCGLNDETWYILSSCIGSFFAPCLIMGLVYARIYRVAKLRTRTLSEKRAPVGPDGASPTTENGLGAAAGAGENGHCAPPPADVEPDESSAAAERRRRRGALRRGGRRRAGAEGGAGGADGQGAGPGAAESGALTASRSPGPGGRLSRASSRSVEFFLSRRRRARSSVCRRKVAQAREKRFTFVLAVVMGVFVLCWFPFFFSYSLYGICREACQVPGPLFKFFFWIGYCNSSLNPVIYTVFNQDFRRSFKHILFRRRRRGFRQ

[11] = loss of swimming-algae plug formation – whole organism, Chlamydomonas reinhardtii, WT vs cilia-less mutant, absorbance, 96-well, primary screen (AID 463189); settings: Chlamydomonas reinhardtii gravitaxis, OD600 absorbance, 2 days; at 10 µM; stronger effect = higher value;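 note: 0% = wild type cc124 cells in DMSO and 100% = ciliumless bld1 mutant cells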
[12] = biological target: Muscarinic acetylcholine receptor M4 (Homo sapiens) (UniProt P08173); assay: M4-linked GIRK flux change, two-sided – cell-based, HEK293 M4/GIRK, thallium flux, BTC-AM, M4 allosteric agonist project, primary screen (AID 625;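 active = fluorescence slope after compound addition differing from the mean of all tested samples at 99.7% confidence, mostly higher but some lower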;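 note: thallium influx through GIRK channels coupled to M4 in HEK293 cells with BTC-AM dye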); settings: at 10 µM, actives lie on both sides
Sequence of Muscarinic acetylcholine receptor M4 (Homo sapiens) (P08173 whole entry, looked up): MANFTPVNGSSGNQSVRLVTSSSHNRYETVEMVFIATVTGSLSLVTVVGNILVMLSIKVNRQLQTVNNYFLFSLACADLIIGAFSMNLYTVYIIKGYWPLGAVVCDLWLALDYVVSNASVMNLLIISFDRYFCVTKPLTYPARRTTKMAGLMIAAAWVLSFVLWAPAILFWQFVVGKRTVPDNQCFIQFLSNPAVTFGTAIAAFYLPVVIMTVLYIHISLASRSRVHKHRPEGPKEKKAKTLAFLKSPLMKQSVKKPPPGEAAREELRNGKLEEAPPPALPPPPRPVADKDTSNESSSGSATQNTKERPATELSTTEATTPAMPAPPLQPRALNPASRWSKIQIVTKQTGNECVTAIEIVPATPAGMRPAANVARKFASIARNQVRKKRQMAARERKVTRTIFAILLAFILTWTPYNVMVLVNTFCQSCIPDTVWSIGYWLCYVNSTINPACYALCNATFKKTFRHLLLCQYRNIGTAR

[13] = measured here: cell density z-score
[14] = measured here: nuclear c-Myc green intensity z-score
[15] = measured here: nuclear pErk red intensity z-score, stronger effect = higher value

Question: Which inhibition of aggregation [1] does the source give for `CC[C@@H]1C(=O)OC[C@@H]1Cc1cncn1C` here?
Answer: 8.3% (inactive) and -13.2% (inactive)

Question: And the nuclei count [1]?
Answer: 112% and 101%

Question: And the inhibition [2]?
Answer: -46.3% (inactive) and -64.9% (inactive)

Question: What about the nuclei count [2] of the same compound?
Answer: 122% and 127%

Question: And the z-score ([3]; measured here: cell density z-score, cells stimulated with TPA for 15 min)?
Answer: 0.654 and -2.12

Question: What about the z-score ([3]; measured here: nuclear c-Myc green intensity z-score, cells stimulated with TPA for 15 min) of the same compound?
Answer: -1.14 and -0.253

Question: And the z-score ([3]; measured here: nuclear pErk red intensity z-score, stronger effect = higher value, cells stimulated with TPA for 15 min)?
Answer: 0.525 and 1.62

Question: What about the inhibition [4] of the same compound?
Answer: 11.3% [cells stimulated with TPA for 15 min] (inactive) and 10.2% [cells stimulated with TPA for 15 min] (inactive)

Question: And the fluorescence slope [5]?
Answer: -0.572 (inactive) and -0.488 (inactive)

Question: What about the NADPH fluorescence slope [6] of the same compound?
Answer: 7.3e-06 (inactive) and -6e-05 (inactive)

Question: And the outcome [7]?
Answer: inactive [screened at 20 µM (by protocol)]

Question: What about the inhibition [8] of the same compound?
Answer: 18.4% (inactive) and -3.13% (inactive)

Question: And the inhibition [9]?
Answer: 19% (inactive) and 27% (inactive)

Question: With `CN(C)[C@@H]1C(=O)C(C(N)=O)=C(O)[C@@]2(O)C(=O)C3=C(O)c4c(O)cccc4[C@@](C)(O)[C@H]3[C@H](O)[C@@H]12` as the compound, how does the inhibition of aggregation [1] read?
Answer: 62.6% (active)

Question: And the nuclei count [1]?
Answer: 102%

Question: What about the inhibition [2] of the same compound?
Answer: -42.6% (inactive)

Question: What about the nuclei count [2] of the same compound?
Answer: 123%

Question: And the z-score [3, 13]?
Answer: 1.9

Question: And the z-score [3, 14]?
Answer: -1.29

Question: And the z-score [3, 15]?
Answer: -0.511

Question: And the inhibition [4]?
Answer: 8% (inactive)

Question: What about the fluorescence slope [5] of the same compound?
Answer: -0.459 (inactive)

Question: And the NADPH fluorescence slope [6]?
Answer: -9.9e-05 (inactive)

Question: And the slope [10]?
Answer: 0.00569 (inactive)

Question: And the outcome [7]?
Answer: inactive

Question: And the inhibition [11]?
Answer: 12% (inactive)

Question: What about the inhibition [8] of the same compound?
Answer: -6.24% (inactive)

Question: And the inhibition [9]?
Answer: 5.5% (inactive)

Question: Which inhibition [11] does the source give for `CCCN(CCC)[C@@H]1CCc2c(F)ccc(O)c2C1` here?
Answer: -5.24% (inactive)

Question: For `CC(C)(C)NCC(O)c1ccccc1Cl` (configuration not stated), which inhibition [11] is on record?
Answer: 8.05% (inactive)

Question: With `CC(=O)CC(C)(C)n1c[n+](C)nn1` as the compound, how does the inhibition [2] read?
Answer: -59% (inactive)

Question: What about the nuclei count [2] of the same compound?
Answer: 155%

Question: And the z-score [3, 13]?
Answer: 0.619

Question: And the z-score [3, 14]?
Answer: -0.892

Question: What about the z-score [3, 15] of the same compound?
Answer: -1.39

Question: What about the inhibition [4] of the same compound?
Answer: -5.89% (inactive)

Question: And the fluorescence slope [5]?
Answer: -0.383 (inactive)

Question: And the NADPH fluorescence slope [6]?
Answer: -5.6e-05 (inactive)

Question: And the fluorescence slope [12]?
Answer: 0.00569 (inactive)

Question: What about the outcome [7] of the same compound?
Answer: inactive

Question: What about the inhibition [11] of the same compound?
Answer: -0.884% (inactive)

Question: Which inhibition [11] does the source give for `CC(C)CC(NP(=O)(O)O[C@@H]1O[C@@H](C)[C@H](O)[C@@H](O)[C@H]1O)C(=O)NC(Cc1c[nH]c2ccccc12)C(=O)O` (some centres not stated) here?
Answer: 5.76% (inactive)

Question: With `N[C@@H](CCl)C(=O)O` as the compound, how does the inhibition [11] read?
Answer: 3.95% (inactive)

Question: With `COc1ccc2c3c1O[C@H]1C(=O)CC[C@@]4(O)C(C2)N(CC2CC2)CCC314` (some centres not stated) as the compound, how does the inhibition [11] read?
Answer: 3.52% (inactive)

Question: Which inhibition [2] does the source give for `COc1ccc2c(c1)c(C(=O)O)c(C)n2CC(C)C` here?
Answer: 37.7% (inactive)

Question: And the nuclei count [2]?
Answer: 86.4%

Question: And the z-score [3, 13]?
Answer: -0.228

Question: And the z-score [3, 14]?
Answer: -1.03

Question: What about the z-score [3, 15] of the same compound?
Answer: 0.232

Question: What about the inhibition [4] of the same compound?
Answer: -2.07% (inactive)

Question: What about the fluorescence slope [5] of the same compound?
Answer: -0.462 (inactive)

Question: What about the NADPH fluorescence slope [6] of the same compound?
Answer: -3.5e-05 (inactive)

Question: And the fluorescence slope [12]?
Answer: 0.00491 (inactive)

Question: And the outcome [7]?
Answer: inactive

Question: What about the inhibition [11] of the same compound?
Answer: 36.3% (inactive)

Question: Which results are given for `Cn1c(O)c(C(=O)c2ccccc2Cl)c(=O)n(C)c1=O`?
Answer: inhibition [2]: 35.3% (inactive); nuclei count [2]: 79.3%; z-score [3, 13]: -0.324; z-score [3, 14]: 0.445; z-score [3, 15]: 0.96; inhibition [4]: 5.57% (inactive); fluorescence slope [5]: -0.47 (inactive); NADPH fluorescence slope [6]: -3.4e-05 (inactive); fluorescence slope [12]: 0.00543 (inactive); outcome [7]: inactive; inhibition [11]: 9.5% (inactive)

Question: What does the source list for `c1ccc2c(c1)OCC(C1=NCCN1)O2` (configuration not stated)?
Answer: inhibition of aggregation [1]: 2.2% (inactive); nuclei count [1]: 109%; inhibition [2]: -66.1% (inactive); nuclei count [2]: 128%; z-score [3, 13]: 0.816; z-score [3, 14]: -0.0814; z-score [3, 15]: 0.589; inhibition [4]: 27.9% (inactive); fluorescence slope [5]: 0.111 (active); NADPH fluorescence slope [6]: -0.000173 (inactive); slope [10]: 0.0054 (inactive); outcome [7]: inactive; inhibition [11]: -4.66% (inactive) and 22.4% (inactive); inhibition [8]: -8.86% (inactive); inhibition [9]: 10.1% (inactive)

Question: With `O=S1(=O)N(CCN2CC=C(c3c[nH]c4cc(F)ccc34)CC2)c2cccc3c2N1CCC3` as the compound, how does the inhibition [11] read?
Answer: -4.93% (inactive)

Question: Which inhibition [11] does the source give for `COc1cc(CCN)ccc1O` here?
Answer: 2.21% (inactive)

Question: Which inhibition [11] does the source give for `COc1ccc(CNC(=O)/C=C/c2ccc3[nH]cc(CCN(C)C)c3c2)cc1` here?
Answer: -7.85% (inactive)

Question: Which inhibition of aggregation [1] does the source give for `C[N+]1(C)[C@@H]2CC[C@H]1CC(OC(=O)C(CO)c1ccccc1)C2` (some centres not stated) here?
Answer: -2.8% (inactive)

Question: What about the nuclei count [1] of the same compound?
Answer: 112%

Question: What about the inhibition [2] of the same compound?
Answer: -82.3% (inactive) and -114% (inactive)

Question: What about the nuclei count [2] of the same compound?
Answer: 123% and 124%

Question: And the z-score [3, 13]?
Answer: -1.12 and 0.779

Question: And the z-score [3, 14]?
Answer: 0.388 and 0.223

Question: What about the z-score [3, 15] of the same compound?
Answer: -0.779 and -1.81

Question: What about the inhibition [4] of the same compound?
Answer: 1.48% (inactive) and 15.3% (inactive)

Question: And the fluorescence slope [5]?
Answer: -0.509 (inactive) and -0.518 (inactive)

Question: And the NADPH fluorescence slope [6]?
Answer: -2.9e-05 (inactive) and -4.5e-05 (inactive)

Question: What about the slope [10] of the same compound?
Answer: 0.005 (inactive) and 0.00423 (inactive)

Question: What about the outcome [7] of the same compound?
Answer: inactive

Question: And the inhibition [11]?
Answer: 30.8% (inactive) and -7.87% (inactive)

Question: And the inhibition [8]?
Answer: 13.4% (inactive) and 12.2% (inactive)

Question: What about the inhibition [9] of the same compound?
Answer: 35.7% (inactive) and 30.4% (inactive)

Question: Which inhibition [2] does the source give for `O=C1CC[C@@]2(O)[C@H]3Cc4ccc(O)c5c4[C@@]2(CCN3CC2CC2)[C@H]1O5` here?
Answer: -64.2% (inactive)

Question: What about the nuclei count [2] of the same compound?
Answer: 120%

Question: And the z-score [3, 13]?
Answer: 1.03

Question: And the z-score [3, 14]?
Answer: 0.419

Question: And the z-score [3, 15]?
Answer: 0.423

Question: And the inhibition [4]?
Answer: 11.3% (inactive)

Question: And the fluorescence slope [5]?
Answer: -0.463 (inactive)

Question: And the NADPH fluorescence slope [6]?
Answer: -9.1e-06 (inactive)

Question: What about the slope [10] of the same compound?
Answer: 0.0048 (inactive)

Question: And the outcome [7]?
Answer: inactive

Question: And the inhibition [11]?
Answer: 17.1% (inactive)

Question: And the inhibition [8]?
Answer: 10.3% (inactive)

Question: And the inhibition [9]?
Answer: 48.8% (inactive)
